Rows were chosen to be rich in hits. Some 19% of all compounds tested hit in one or more screens of this group.
DT40 TDP1 no CPT: qHTS for Inhibitors of human tyrosyl-DNA phosphodiesterase 1 (TDP1): qHTS in cells in absence of CPT | DT40 Tdp1-/- hTDP1 cells, no CPT, ATP luminescence, 48 h | Potency, µM (doses to about 46.2 µM), usual class: inhibitors | 420,000 tested, 15% active | AID 686978, 2013; note: nearly all actives have a fitted effect of over 55% in size
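Compound effects on proliferation are scored in DT40 Tdp1-/-;hTDP1 cells in the absence of CPT. ATP levels (CellTiter-Glo luminescence) are recorded after a ≥48 hr, 37 °C incubation.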
IL1B secr inh: inhibitors of inflammasome signaling (IL-1 beta secretion). 360,000 tested, 4.7% active. THP-1 LPS/ATP IL-1B secretion, AlphaLISA, 16 h; hits give low values. activity change, % at 57.5 µM. AID 743279; in the data active = activity change below about -50%; inconclusive = mostly about -30% to -49%
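THP-1 cells pretreated 1 hr with compounds (up to 57.5 uM final), then stimulated with LPS (250 ng/mL final) plus ATP (1.25 mM final); secreted IL-1B measured by AlphaLISA after 16 hr, decreased signal indicating inhibition.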
HT1080 IDH1KD tx: kills HT-1080 cells with IDH1 knockdown. HT-1080 IDH1 knockdown viability, ATP luminescence, 48 h. Potency, µM (series often up to 46.1 µM), hits mostly cytotoxic. 360,000 tested, 2% active
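Luminescent ATP read-out (CellTiter-Glo, 10 min at room temperature) after 48 h compound exposure at 37 °C gave viability of IDH1-knockdown HT-1080 cells. Activity was normalised to DMSO and cell-free wells, then fitted as concentration-response curves.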
HT1080-NT tox: kills 2HG-producing HT-1080-NT fibrosarcoma cells | AID 686970 | Potency, µM (series often up to 46.1 µM), hits mostly cytotoxic | HT-1080-NT fibrosarcoma viability, CellTiter-Glo ATP luminescence, 48 h | 360,000 tested, 1.6% active;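 note: NT is the 2HG producing partner of a matched IDH1 knockdown line; nearly all actives have a fitted effect of over 55% in size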
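Viability of the 2HG-overproducing fibrosarcoma line after 48 hours of compound exposure at 37 degrees C was determined by luminescence with CellTiter-Glo, and concentration-effect curves were then fitted and categorized.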
TDP1 cell CPT: growth inhibition of DT40 Tdp1-/-;hTDP1 cells with camptothecin (screen for TDP1 inhibitors). 420,000 tested, 12% active. AID 686979. Potency, µM (highest dose often 46.2 µM), hits mostly inhibitors. chicken DT40 Tdp1-/-;hTDP1 cells + 20 nM CPT, ATP luminescence, 48 h; note: nearly all actives have a fitted effect of over 55% in size
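Cell growth measured by CellTiter-Glo luminescence after a minimum 48 h, 37 C compound exposure with 20 nM CPT in Tdp1-knockout DT40 cells stably expressing hTDP1, seeded 400/well; qHTS titration format.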
ELG1 repair inh: ELG1-dependent DNA repair inhibition. AID 504467. HEK293T ELG1-luciferase reporter, luminescence, 16 h; DNA damage induced by 5-fluorouridine. 330,000 tested, 2.3% active. Potency, µM (doses to about 46.1 µM), actives largely listed as inhibitors; note: nearly all actives have a fitted effect of over 55% in size
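Cells (2,000 per well) received 5-fluorouridine plus test compound or DMSO and were incubated 16 hr at 37 °C, 5% CO2. Luciferase activity was read by luminescence 30 min after ONE-Glo addition; signal suppression marked inhibition of damage-induced ELG1 function.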
A number is an active result; n = inactive; u = inconclusive; x = no result given. Unless noted, calls come from the whole dose curve; as a rule, active = well fitted curve in the direction sought with a large enough effect; inconclusive = small, poorly fitted or top-dose-only effect, or another doubt; inactive = no such curve, though single readings can be large; an effect the other way counts as inactive or inconclusive.

SMILES | DT40 TDP1 no CPT | IL1B secr inh | HT1080 IDH1KD tx | HT1080-NT tox | TDP1 cell CPT | ELG1 repair inh
COc1cccc(NC(=O)CSC2=Nc3ccccc3C3=NC(CC(=O)NCc4cccs4)C(=O)N23)c1 (stereo not given) | u | x | x | x | 10.3µM | x
O=C(OC(C(=O)NCc1ccc(F)cc1)c1ccccc1)c1ccco1 (stereo not given) | n | n | n | n | n | n
C(=C\c1ccnc2ccccc12)/c1cc2c3c(c1)CCCN3CCC2 | 2µM | x | x | x | 2.2µM | x
CCOC(=O)c1c(C)[nH]c(CCC(=O)NCc2ccc(CC)cc2)c1C | 18.4µM | x | x | x | u | x
CCN(C[C@H]1N[C@@](C)(C(=O)OC)[C@H]2C(=O)N(C)C(=O)[C@@H]12)C(=O)Nc1ccc(Cl)cc1 | n | n | n | n | n | n
Cc1ccc2c(cnn2C(=O)CCC(=O)N2CCCCC2C)c1 (stereo not given) | n | n | n | n | n | n
c1ccc(-c2nnc3sc(-c4ccncc4)nn23)cc1 | n | -51 | n | n | n | n
O=C(Nc1cccc(OC(F)(F)F)c1)C1Cc2c(-c3ccco3)ccnc2O1 (stereo not given) | 18µM | n | u | n | u | x
Cc1ccc2oc(=O)n(CCNC(=O)Nc3ccc(Cl)cc3)c2c1 | 16.4µM | x | x | x | 23.1µM | x
Cc1cc(-c2ccccc2)nc(Oc2ccc(C(C)(C)C)cc2)c1S(C)(=O)=O | 21µM | n | n | n | u | n
Nn1c(SCC(=O)Nc2ccccc2F)nnc1-c1cccs1 | n | n | n | n | n | n
CCOc1ccccc1C1CC(=O)NC(C)=C1C(=O)OCc1ccc(C)cc1 (stereo not given) | 16.4µM | x | x | x | u | x
C/C(=N\NC(=O)C(=O)Nc1ccc(C)c(Cl)c1)c1ccncc1 | 2.31µM | n | n | n | 1.64µM | n
CC1(C(=O)NS(=O)(=O)c2cccs2)CCN1C(=O)CC1CC1 (stereo not given) | n | n | n | n | n | x
O=C(CSc1nnc(-c2ccco2)n1Cc1ccco1)NCc1ccccc1 | n | n | n | n | n | n
Cc1ccc(CN2C(=O)C(O)(c3c[nH]c4ccccc34)c3cc(Cl)ccc32)cc1 (stereo not given) | 23.1µM | x | x | x | u | x
COc1ccc(/C(C)=N/NC(=S)Nc2cc(C)ccc2C)cc1 | 23µM | n | n | n | 23µM | n
CCC[C@@H]1CCCO[C@@](C(=O)NCc2ccc(S(C)(=O)=O)cc2)(C(F)(F)F)C1 | u | n | n | n | 29µM | x
CCOC(=O)N1CCc2c(sc3c2c(=O)n(Cc2ccccc2)c(=O)n3CC(=O)NCCOC)C1 | n | n | n | n | n | n
C[C@@H]1Cn2cnc(C(=O)N[C@@H](C)c3ccccc3)c2C(=O)N1 | u | n | n | n | n | x
Cc1cc2ccccc2n1-c1ccc(C(=O)N2CCC(C(=O)NCc3ccc(F)cc3)CC2)s1 | 16µM | x | x | x | 21µM | x
O=C(NCc1cccnc1)[C@@H]1CC=C[C@@H]2CCN(Cc3ccccc3)C(=O)[C@@H]21 | n | n | n | n | n | x
CN(C)CCNC(=O)C1CCN(c2ncnc3c2nc2n3CCCCC2)CC1 | n | x | x | x | n | x
COc1ccc(C(=O)O/N=C(\N)Cc2ccc(Cl)cc2)cc1OC | 21µM | -54 | u | 15µM | 16µM | u
CN(CC(=O)Nc1ccccc1Br)C(=O)CNC(=O)c1cccs1 | n | n | n | n | n | n
SMILES | DT40 TDP1 no CPT | IL1B secr inh | HT1080 IDH1KD tx | HT1080-NT tox | TDP1 cell CPT | ELG1 repair inh
Cc1csc(=O)n1CC(=O)OCC(=O)NCc1ccc(Cl)cc1Cl | n | n | n | n | n | n
COC(=O)CSc1ccc(S(=O)(=O)N2CCCCCC2)cc1[N+](=O)[O-] | n | n | n | n | n | 10µM
COc1ccccc1NC(=O)Nc1cc(NC(=O)Nc2ccccc2OC)c(C)nc1C | u | n | 16.4µM | 16.4µM | u | u
Cc1ccc(Cc2c(-c3ccc(C)cc3)nc3c(C)cc(Br)cn23)cc1 | 16µM | n | n | u | 16µM | x
CC(=NNS(=O)(=O)c1cccc([N+](=O)[O-])c1)c1ccc(-n2ccnc2)cc1 | u | n | n | n | n | n
COc1ccc([C@@H]2[C@@H]3C(=O)N(C(C)(C)C)C(=O)[C@@H]3[C@]3(CC(C)C)C(=O)N(c4ccc(C(F)(F)F)cc4)C(=O)N23)cc1 | u | n | n | n | n | n
CCOc1ccccc1NC(=O)N1CCN(Cc2cc(=O)n3nc(-c4ccc(C)cc4)sc3n2)CC1 | n | x | x | x | n | x
COC(=O)C1=C(C)N(Cc2ccccc2)C(=NCCc2cccnc2)N[C@H]1c1ccc(Br)cc1 | 4.61µM | n | u | u | 3.66µM | n
CCOc1cc(C2CC(=O)Nc3cc4c(cc32)OCCO4)ccc1O (stereo not given) | u | x | x | x | 18µM | x
CN(Cc1nc2ccccc2c(=O)[nH]1)C(=O)c1cc(-c2ccc(Br)cc2)nc2ccccc12 | u | n | n | n | u | x
COc1cc(N/N=C(\C)c2ccc(O)c(C)c2)nc(-c2ccccc2)n1 | u | -59 | u | 21µM | u | n
Cc1ccc2c(c1)C(=O)C(=O)N2Cc1ccc(Cl)cc1 | 0.92µM | n | u | u | 0.731µM | u
Cc1ccc(Sc2ncnc3onc(C)c23)cc1 | 21µM | n | n | n | u | n
COc1ccc(N(C(=O)/C=C/C(=O)Nc2cc(C)on2)C(C(=O)NC2CCCC2)c2ccccc2C)cc1 (stereo not given) | 20.6µM | -86.5 | u | u | u | n
COc1cc(OC)cc(C2=Cc3ccc(OC)cc3C(CC(C)=O)N2c2ccc(-c3cncnc3)cc2)c1 (stereo not given) | u | n | n | n | 8.2µM | x
COc1ccc(OC)c(S(=O)(=O)NCCOC23CC4CC(CC(C4)C2)C3)c1 | 7.3µM | n | n | n | 18µM | n
CCOc1ccc(-c2nc(N)ncc2-c2ccc(OC)cc2)c(O)c1 | u | n | n | n | u | u
CCOC(=O)Cc1csc(N/N=C\c2cccc(Br)c2)n1 | u | n | n | n | 13µM | n
CCOc1cc(NC(=S)Nc2cccc(OC)c2)c(OCC)cc1NC(=O)C(C)C | n | n | n | n | n | u
COc1ccc(/C=C2\SC(=O)NC2=S)cc1OC | u | -74 | u | u | 10µM | u
